Measurements: PubChem BioAssay (NCI)
Compounds without any hit were thinned out: in the full panel of roughly 83,000, 20% have a hit.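 Activity criterion: percent growth below 10, measured after cells in 96-well plates were exposed to a single compound concentration for 48 hours.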 A number with no mark means an inactive call. The source made the active and inactive calls.

Experiments:
Experiment in all cases: NCI-60 one-dose screen, 48 h (100 = growth as untreated, 0 = no growth, -100 = all killed)
Settings in all cases: 10 µM unless noted
RPMI-8226 leukemia = test system: RPMI-8226 leukemia
OVCAR-8 ovarian = test system: OVCAR-8 ovarian
OVCAR-5 ovarian = test system: OVCAR-5 ovarian
OVCAR-4 ovarian = test system: OVCAR-4 ovarian
SK-OV-3 ovarian = test system: SK-OV-3 ovarian
IGROV1 ovarian = test system: IGROV1 ovarian
OVCAR-3 ovarian = test system: OVCAR-3 ovarian
HS 578T breast = test system: HS 578T breast
NCI/ADR-RES ovarian = test system: NCI/ADR-RES ovarian

Compound | growth (RPMI-8226 leukemia) | growth (OVCAR-8 ovarian) | growth (OVCAR-5 ovarian) | growth (OVCAR-4 ovarian) [%] | growth (SK-OV-3 ovarian) | growth (IGROV1 ovarian) | growth (OVCAR-3 ovarian) | growth (HS 578T breast) | growth (NCI/ADR-RES ovarian)
Cc1ccc(-c2nn(C)c(=O)c3noc(-c4ccc(C)cc4)c23)cc1 | 20.4% | 43.8% | 57.4% | 61.4 | 26.7% | 48.2% | 8.74% (active) | 28% | 30.4%
Cc1cccc(OCC(O)CN2CCN(c3ccc(Cl)cc3)CC2)c1 (stereo not given) | 103% | 94.9% | 103% | 106 | 115% | 124% | 104% | 107% | 102%
Oc1ccc(-c2nc3ccc4[nH]ncc4c3c3c2CCCC3)c2cccnc12 | -6.23% (active) | 9.31% (active) | 21.9% | 10.2 | -0.881% (active) | 6.65% (active) | 18.3% | -14.7% (active) | 7.95% (active)
CC(=O)c1ccc(Nc2nc(C(C)=O)c(C)s2)cc1 | 95.1% | 102% | 108% | 94.4 | 101% | 98.2% | 99.9% | 99.5% | 105%
COc1ccc(CNC(=O)C(=O)[C@H](Cc2ccccc2)NC(=O)c2[nH]c3ccccc3c(=O)c2C)cc1 | 102% | 102% | 102% | 99.5 | 108% | 98.3% | 103% | 98.8% | 108%
COc1ccc(NC(=O)n2nc(/C=C\c3ccc(O)c(OC)c3)cc2/C=C\c2ccc(O)c(OC)c2)cc1 | 21.3% | 32.8% | 62.3% | 51.5 | 60.7% | 34.4% | 13.6% | 28.7% | 23.9%
CN1CCN(c2ccc(-c3ccc4ncc(C#N)c(Nc5ccc(F)c(Cl)c5)c4c3)cn2)CC1 | 14.9% | 59.8% | 60.8% | 52.2 | 25.8% | 8.52% (active) | 58.6% | 52.2% | 67.8%
CCN1C(=O)N(CC)C2Nn3c(s/c(=C4\C(=O)Nc5ccccc54)c3=O)=NC21 (stereo not given) | 53.2% | 43.6% | 66.4% | 54.9 | 75.8% | 52.3% | 10.5% | 34.7% | 73%
CCOC(=O)Cn1c(C)c(/C=N/NC(=O)c2cc3c(ccc4ccccc43)o2)c2ccccc21 | 10.6% | 15.5% | 40% | 51 | 6.12% (active) | 26.3% | 0.688% (active) | 34.7% | 8.7% (active)
Fc1cc2c(cc1Cl)N(c1ncnc3ccc(-c4cnc5cnccn45)cc13)CC2 | 95.2% | 91.4% | 74.4% | 94.8 | 94.2% | 48.2% | 87.4% | 93.4% | 86.8%
O=C1NC(=O)C(Cn2cnc3ccccc32)N1 (stereo not given) | 99.5% | 106% | 110% | 105 | 101% | 105% | 103% | 107% | 101%
N#Cc1c(-c2ccccc2)nc(SCC(=O)Nc2nc(-c3ccc(Cl)cc3)cs2)[nH]c1=O | 92.5% | 99.1% | 90.7% | 110 | 85.2% | 96.5% | 108% | 88.6% | 103%
COc1ccc(C2=Nn3c(nnc3-c3cc(Cl)cc(Cl)c3Cl)SC2)cc1 | 1.17% (active) | 19.5% | 6.36% (active) | 30.8 | 24.4% | -11% (active) | -24.6% (active) | 11.7% | -20.8% (active)
Cc1onc2c(-c3ccccc3)n[nH]c(=O)c12 | 107% | 116% | 98.8% | 108 | 87.1% | 140% | 106% | 127% | 106%
COc1ccc(C2CC(c3ccc(Nc4ccnc5cc(Cl)ccc45)cc3)=NN2C=O)cc1 (stereo not given) | 30.9% | 73.3% | 102% | 62.3 | 96.9% | 67.5% | 52.7% | 68.8% | 51.7%
CC(=O)OC[C@H]1OC(Sc2sc(C(=O)c3ccc(Br)cc3)c(N)c2-c2nc3ccccc3s2)[C@H](OC(C)=O)[C@@H](OC(C)=O)[C@H]1OC(C)=O (stereo not given in full) | 65.5% | 80.3% | 105% | 46.9 | 57.3% | 68.8% | 67.1% | 95.4% | 88.4%
COc1cccc(-c2nn(-c3ccccc3)cc2-c2ccnc(N3CCOCC3)c2)c1 | 67.9% | 96.6% | 94.7% | 84.2 | 87.9% | 79.5% | 95.5% | 115% | 77.5%
Cc1nc(S(=O)(=O)c2ccccc2)c(S(=O)(=O)Cc2ccc([N+](=O)[O-])cc2)o1 | 82.6% | 100% | 86.5% | 93.1 | 99.1% | 95.8% | 83.9% | 87.6% | 104%
Cc1ccc(-c2nc3c(c(-c4ccccc4)nn3-c3ccccc3)c(-c3ccc(O)cc3)c2C#N)cc1 | 21.4% | 69% | 104% | 82.2 | 92.6% | 82.6% | 64.5% | 24% | 81.4%
O=C(N/N=C/c1ccc(Cl)cc1)c1ccc(C(F)(F)F)nc1Nc1cccc(C(F)(F)F)c1 | 3.59% (active) | 24% | 28% | 18.6 | 23.8% | 21.1% | -45.2% (active) | 4.32% (active) | -36.2% (active)
COc1ccc2c(c1OC)C(=O)O[C@H]2[C@H]1c2c(cc3c(c2OC)OCO3)CCN1C | 107% | 95.8% | 96.2% | 105 | 111% | 102% | 124% | 96.5% | 84.7%
O=C(CCOCCNC(=O)COc1ccc2c(c1)OCC(c1ccc(F)cc1)C2=O)NCCCC(O)(P(=O)(O)O)P(=O)(O)O (stereo not given) | 108% | 104% | 103% | 99.2 | 108% | 118% | 104% | 105% | 107%
O=CN1N=C(c2ccc(Nc3ccnc4cc(Cl)ccc34)cc2)CC1c1ccccc1 (stereo not given) | 17.2% | 51.8% | 84.1% | 39 | 41.3% | 50.2% | 14.6% | 47.5% | 7.22% (active)
N#Cc1c(Nc2cccc(Cl)c2)sc(C(=O)c2cc3cc(Cl)ccc3o2)c1N | 56.8% | 67.4% | 86.4% | 92.5 | 97.9% | -8.05% (active) | 111% | 105% | 84.3%
Cc1cc(O)c(C2=NN(c3ccc(S(N)(=O)=O)cc3)C(c3ccccc3O)C2)cc1Cl (stereo not given) | 15.4% | 4.04% (active) | -15.1% (active) | 44 | 34.1% | 0.983% (active) | -45.8% (active) | 8.33% (active) | 1.92% (active)
COc1ccc(C(=S)N2CCN(c3cccc(C)c3)CC2)cc1OC | 80% | 76.6% | 93.4% | 103 | 88.5% | 42.4% | 41.1% | 103% | 5.68% (active)
Clc1ccc(C(/C=C/c2sc(Cl)nc2Cl)=N/Nc2cc(Cl)cc(Cl)c2)cc1 | 98.1% | 104% | 104% | 100 | 98.9% | 89.7% | 103% | 98.3% | 104%
CCCCCCN(CCCCCC)c1ccc(/C=C2/SC(=O)NC2=O)c(C)c1 | 65.5% | 80.6% | 109% | 69.6 | 96.5% | 83.6% | 86.7% | 86.8% | 86.7%
CCCCCCCCCCCCCCCCCCOc1ccccc1CC(=O)OCC[N+](CC)(CC)CC | -3.45% (active) | 17.7% | 41% | 19.1 | 66.2% | -26.9% (active) | 31.4% | 38.2% | 95.9%
Cc1ccc2nc(NC(=O)CSc3nc(Cl)c(C#N)c(-c4ccccc4)n3)sc2c1 | 96.9% | 98.3% | 104% | 105 | 95.7% | 93.3% | 107% | 95.9% | 102%
